Screening results (PubChem)
aSyn 5UTR inh: MLPCN primary screen, SNCA 5' untranslated region; alpha-synuclein 5'UTR reporter, inhibitor activity; inhibition, % (tested at 7.5 µM); actives 0.82% (n = 300,000); AID 1813; in the data active = inhibition above about 60%; inconclusive = no clear call, values can overlap the other calls;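 note: H4 neuroglioblastoma cells stably carrying SNCA 5'UTR luciferase fusion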
697 NFkB inh: lowers PMA/ionomycin-induced NF-kB signal in 697 B cells | 697 B-cell NF-kB luciferase reporter, 16 h | inhibition, % at 4 µM | actives 0.33% (n = 330,000); in the data active = inhibition above about 35%
Jurkat NFkB inh: lowers PMA/ionomycin-induced NF-kB signal in Jurkat cells; inhibition, % at 4 µM; actives 0.53% (n = 330,000); PMA/ionomycin-induced NF-kB luciferase reporter, luminescence; AID 435003; in the data active = inhibition above about 50%
Shn3 3UTR inh: reduces Shn3 3'UTR luciferase signal in osteoblasts; Clone20 osteoblast Shn3 3'UTR firefly luciferase, 24 h; inhibition, % at 12.5 µM; actives 0.52% (n = 360,000);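 active = mean inhibition of at least 75% with every replicate also reaching 75%; inconclusive = mean inhibition at least 75% but some replicate below; inactive = mean inhibition below 75%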
H9c2 TAG inh: reduces triacylglycerol accumulation in H9c2 cells; inhibition, % at 12.5 µM; Nile Red lipid (TAG) fluorescence; cells loaded with 200 µM oleic acid; AID 651582; actives 0.66% (n = 230,000);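 active = pattern-corrected inhibition of lipid staining of at least 50% with the nuclear-stain viability signal not falling by more than 50%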
Gli-Sufu antag: antagonists of Gli-Sufu signaling | inhibition, % at 5 µM | actives 0.74% (n = 340,000) | Sufu-KO-LIGHT fibroblasts, Gli luciferase reporter luminescence;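 active = inhibition above about 55%, limit read from the data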
697 NFkB conf: inhibitors of the PMA/ionomycin-induced NF-kB reporter in 697 B cells, retest; 697 B-cell NF-kB luciferase, 16 h; AID 449746; actives 35% (n = 2,000); shares compounds with 697 NFkB inh; inhibition, % at 4 µM; in the data active = inhibition mostly above about 28%, no sharp cut-off; inactive = mostly below about 22%
Gli antag conf: Gli-SUFU antagonism confirmation, single concentration; actives 40% (n = 2,500); AID 602428; Sufu-KO-LIGHT cells, Gli luciferase reporter, luminescence; inhibition, % at 5 µM; shares compounds with Gli-Sufu antag;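 active = mean inhibition at 5 µM reaching about 45%, limit read from the data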
SufuKO cytotox: counter-screen for Gli-SUFU antagonists: cytotoxicity; shares compounds with Gli-Sufu antag; Sufu-KO-LIGHT cells cytotoxicity, ATP luminescence; cytotoxicity, % at 5 µM; actives 32% (n = 2,500);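 active = mean cytotoxicity at 5 µM above about 25%, limit read from the data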;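 note: cells exposed to compound overnight for roughly 16 to 18 hours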
Wnt3a cs: Wnt3a reporter inhibition counter-screen; shares compounds with Gli-Sufu antag; Wnt-LIGHT cells, Wnt3a-driven luciferase reporter, luminescence; inhibition, % at 6.25 µM; actives 20% (n = 2,500); AID 651995;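 active = mean inhibition above about 25%, limit read from the data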
H9c2 TAG conf: confirmation of triacylglycerol accumulation inhibitors. shares compounds with H9c2 TAG inh. H9c2 lipid accumulation, Nile Red fluorescence; cells loaded with 200 µM oleic acid. inhibition, % at 12.5 µM. actives 71% (n = 990). AID 651629;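 active = mean inhibition across replicates of 40% or more; inactive = mean inhibition below 40%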
Hits are given with their value; . = inactive; ? = inconclusive; / = no result given. A selection: hits, their analogues and other compounds. The true share with any hit is near 2.3%.

SMILES	aSyn 5UTR inh	697 NFkB inh	Jurkat NFkB inh	Shn3 3UTR inh	H9c2 TAG inh	Gli-Sufu antag	697 NFkB conf	Gli antag conf	SufuKO cytotox	Wnt3a cs	others
O=C(Nc1nc2nc(-c3ccccc3)cc(-c3ccccc3)n2n1)c1ccco1	.	47	.	/	64	.	30	/	/	/	H9c2 TAG conf=.
CNC(=O)CSc1nc2nn(-c3ccccc3)c(=O)c-2c2n1CCCCC2	.	35	.	.	/	56	38	.	.	.
COc1ccc2[nH]c3nc(SC(C)C)nnc3c2c1	?	.	.	.	.	.	.	/	/	/
CCc1ccc(-c2nc(C)c(CCO)c(=O)[nH]2)cc1	.	.	.	.	.	.	/	/	/	/
Cc1nn(C)c(C)c1CNC(=O)Nc1cccc(Cl)c1	.	.	.	.	.	.	/	/	/	/
c1cncc(Nc2nc(-c3cccnc3)cs2)c1	.	.	.	.	/	.	/	/	/	/
Cc1[nH]c2ccccc2c1/C=N/Nc1nc(Nc2ccc(F)cc2)nc(N2CCOCC2)n1	/	48	.	.	76	.	60	/	/	/	H9c2 TAG conf=86
Cc1ccc(-c2nc(NCCN(C)C)c3ccccc3n2)cc1	.	.	.	.	.	.	/	/	/	/
Cc1nc2ccc(NC(=O)c3cc(S(=O)(=O)N(C)c4ccccc4)ccc3Cl)cc2s1	.	/	/	.	/	75	/	73	26	53
CCOC(=O)c1sc(NC(=O)Nc2ccccc2F)nc1C	70	.	.	.	/	.	.	.	49	85
COc1ccc(-c2c(C#Cc3ccsc3)c3cc(-c4ccc(OC)nc4)ccc3n2C)cc1	/	.	.	.	.	.	/	/	/	/
CCCCOC(=O)Nc1nc2ccc(OC)cc2s1	.	.	.	.	/	.	/	/	/	/
Cn1nc(C(=O)Nc2cccc(S(=O)(=O)N3CCCC3)c2)c2ccccc2c1=O	/	.	.	.	.	.	/	/	/	/
CCOc1ccc(NS(=O)(=O)c2cccc(C(=O)N3CCN(C/C=C/c4ccccc4)CC3)c2)cc1	/	/	/	.	.	.	/	.	.	.
O=C1c2ccccc2C(=O)c2c(Nc3ccc(CCO)cc3)ccc(O)c21	.	.	.	.	/	.	/	/	/	/
CCOC(=O)Cc1ccc(NC(=O)c2ccc(C(C)(C)C)cc2)cc1	104	90	.	.	.	60	64	68	.	101
Cc1noc(C)c1CSc1nc2[nH]ncc2c(=O)n1-c1ccccc1	?	55	.	/	64	.	55	/	/	/	H9c2 TAG conf=91
N#CC1=C(N)N2C(=C(C#N)C13CCN(Cc1ccccc1)CC3)Nc1ccccc12	.	.	.	.	/	.	/	/	/	/
CCN(CC(=O)Nc1c(F)cccc1F)C(=O)c1cc(S(=O)(=O)N(CC)CC)ccc1N1CCCCC1	.	66	.	.	.	.	49	.	.	.
O=C(OCCc1ccccc1)c1cc(O)c(O)c(O)c1	.	.	.	.	.	.	.	/	/	/
Cc1ccc(C(C)C)c(OCc2ccc(C(=O)N/N=C/c3ccc(O)c(O)c3)cc2)c1	.	.	.	.	/	67	.	49	29	93
CCCN(CC(=O)Nc1ccccc1OC)C(=O)CCC(=O)c1ccc(OCC)cc1	/	.	.	.	.	.	/	/	/	/
CC(=O)c1cn(CCOc2cc(C)ccc2C)c2ccccc12	.	65	.	90	/	68	83	64	.	46
COc1ccccc1CC(=O)NC1CC1	.	.	.	.	.	/	/	/	/	/
N#CC1=C(N)Oc2cc(Nc3ccccc3)ccc2C1c1ccncc1 (stereo not drawn)	.	37	.	.	57	.	41	/	/	/	H9c2 TAG conf=83
SMILES	aSyn 5UTR inh	697 NFkB inh	Jurkat NFkB inh	Shn3 3UTR inh	H9c2 TAG inh	Gli-Sufu antag	697 NFkB conf	Gli antag conf	SufuKO cytotox	Wnt3a cs	others
Cc1ccc(OCCOC(=O)c2c(-c3ccccc3)noc2C)cc1	.	.	.	.	/	.	/	/	/	/
CC(C)CNC(=O)CSc1nc2nn(-c3ccccc3)c(=O)c-2c2n1CCCCC2	.	.	.	.	.	.	/	/	/	/
CC(=O)/C(C#N)=C1\NC(=O)C(Cc2ccccc2)S1 (stereo not drawn)	.	.	.	.	.	.	.	/	/	/
O=S(=O)(c1ccc2c(c1)C(=NO)c1cc(S(=O)(=O)N3CCCCC3)ccc1-2)N1CCCCC1	96	104	.	98	.	95	.	93	71	104
Cc1nc(N2CCN(Cc3ccc4c(c3)OCO4)CC2)c2cc(-c3ccccc3)sc2n1	.	.	.	.	.	.	/	/	/	/
COc1ccc(-c2n(Cc3ccccc3)c3ccccc3[n+]2Cc2ccccc2)cc1	.	41	.	.	.	72	33	77	33	.
CC[n+]1c(/C=C2/C=C(C)CC(C)C2)sc2ccccc21 (stereo not drawn)	.	.	.	.	.	.	/	/	/	/
CCc1nnc2n1N=C(c1ccc(Br)cc1)CS2	.	.	.	.	/	.	/	/	/	/
O=C(Nc1ccc(NC(=O)c2cc3ccccc3o2)cc1)c1ccc2c(c1)OCCO2	71	72	.	.	.	.	59	61	.	88
CC(=O)Nc1ccc(S(=O)(=O)NCc2ccncc2)cc1	.	.	.	.	.	55.5	/	.	.	.
COc1cccc2sc(=NC(=O)CS(=O)(=O)c3ccc(F)cc3)n(C)c12	.	.	.	.	.	61	/	53	29	.
CCN(C(=O)CSc1nc2n[nH]c(C)c2c(=N)n1-c1ccc(Cl)c(C)c1)c1cccc(C)c1	.	.	.	.	/	.	/	/	/	/
Cc1nn(C(C)(C)C)c(C)c1/C=N/OC(=O)Nc1ccc(Cl)c(Cl)c1	.	52	.	/	.	88	69	89	.	103
CCn1cc(CN2CCC(n3nccc3NC(=O)CCc3ccccc3)CC2)cn1	.	.	.	.	.	83.5	/	.	.	.
COc1ccc(C(=O)NC2CCCc3c2cnn3-c2ccccc2F)cc1OC (stereo not drawn)	.	.	.	.	/	56	/	.	.	.
Cn1nnnc1Sc1ncnc2scc(-c3ccc([N+](=O)[O-])cc3)c12	/	.	.	.	.	.	.	/	/	/
O=C(c1ccc(F)cc1)C1CCN(C(=S)NCC2CCCO2)CC1 (stereo not drawn)	.	.	.	.	.	62.6	/	.	.	.
c1cc2c(cc1C1CCCCC1)c1c3n2CCN=C3CCC1	.	.	.	.	/	.	/	/	/	/
